{"source": "PubChem BioAssay (NCATS)", "note": "Inconclusive results are not listed. Entries that show only a call come without a potency. Activity calls are given as the source filed them. The call rests on the fitted dose curve; in most records, active means well fitted inhibition curve with a large enough effect; inconclusive means small, poorly fitted or top-dose-only effect; inactive means flat fitted curve, though single readings scatter.", "data": [{"target": "Calcium and integrin-binding protein 1 (Homo sapiens) (UniProt Q99828)", "sequence (Q99828 whole entry, looked up)": "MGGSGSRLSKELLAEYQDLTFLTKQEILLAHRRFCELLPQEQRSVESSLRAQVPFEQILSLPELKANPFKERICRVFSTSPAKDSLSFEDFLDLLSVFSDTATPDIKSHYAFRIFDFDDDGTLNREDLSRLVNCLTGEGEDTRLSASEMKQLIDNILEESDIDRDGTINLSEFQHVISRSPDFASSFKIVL", "test": "Primary qHTS for Identification of Calcium Integrin Binding Protein 1 (CIB1) Competitor (AID 1508620);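 further: GST tagged CIB1 binding a fluorescein labelled alphaIIb integrin peptide tracer; top concentration of the series differs between compounds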", "conditions": "CIB1-GST / FITC-alphaIIb peptide fluorescence polarization; series mostly up to 57.7 µM", "procedure,_shortened": "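Fluorescence polarization competition: CIB1-GST (1 uM final) preincubated with compound 15 min at room temperature, then FITC-labeled alphaIIb peptide (100 nM final) added for another 15 min. Polarization read at Ex 480/Em 540.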", "values": [{"smiles": "C[C@H]1CC[C@@]2(OC1)O[C@H]1CC3C4CC[C@H]5C[C@@H](O[C@@H]6O[C@H](CO)[C@H](O[C@@H]7O[C@H](CO)[C@@H](O)[C@H](O[C@@H]8OC[C@@H](O)[C@H](O)[C@H]8O)[C@H]7O[C@@H]7O[C@H](CO)[C@@H](O)[C@H](O)[C@H]7O)[C@H](O)[C@H]6O)[C@H](O)C[C@]5(C)C4=CC(=O)[C@]3(C)[C@H]1[C@@H]2C", "note": "(some centres not stated)", "Potency": "inactive"}, {"smiles": "CC1=C[C@H](O)[C@H]2C(C)(C)CCC[C@]2(C)[C@@]1(O)CO", "Potency": "inactive"}, {"smiles": "C=C1CCC2C(C)(C(=O)OC)CCCC2(C)C1CCC1=CCOC1=O", "note": "(configuration not stated)", "Potency": "inactive"}, {"smiles": "O=C(O)/C=C/c1ccc(O[C@@H]2O[C@H](CO)[C@@H](O)[C@H](O)[C@H]2O)cc1", "Potency": "inactive"}, {"smiles": "C=CC(C)(O)CCC1C(C)(O)CCC2C(C)(C)CCCC21C", "note": "(configuration not stated)", "Potency": "inactive"}, {"smiles": "CCC(C)C1NC(=O)C2C(C)CCN2C(=O)C(CC(O)CO)OC(=O)CCNC(=O)C(C)N(C)C(=O)C(C(C)C)N(C)C1=O", "note": "(configuration not stated)", "Potency": "inactive"}, {"smiles": "CC1CC(=O)[C@]2(O)C(C(=O)OCCc3ccc(O)cc3)=CO[C@@H](O[C@@H]3O[C@H](CO)[C@@H](O)[C@H](O)[C@H]3O)[C@H]12", "note": "(some centres not stated)", "Potency": "inactive"}, {"smiles": "C[C@@H]1O[C@@H](O[C@H]2[C@H](OC(=O)[C@]34CCC(C)(C)C[C@H]3C3=CCC5[C@@]6(C)C[C@@H](O)[C@@H](O[C@@H]7O[C@H](CO)[C@@H](O)[C@H](O)[C@H]7O)[C@@](C)(CO)C6[C@H](O)C[C@@]5(C)[C@]3(C)CC4)OC[C@H](O)[C@@H]2O)[C@H](O)[C@H](O[C@@H]2OC[C@](O)(CO)[C@H]2O)[C@H]1O[C@@H]1OC[C@@H](O)[C@H](O[C@H]2O[C@H](C)[C@@H](O)[C@H](O)[C@@H]2O)[C@H]1O", "note": "(some centres not stated)", "activity change, negative = inhibition": "5.13% [at 12.4 µM] (inactive)"}, {"smiles": "Cc1ncc([N+](=O)[O-])n1C[C@H](O)CN1CCOCC1", "Potency": "inactive"}, {"smiles": "O=C(OCC1=CC(Cl)C(O)C(OC(=O)c2ccccc2)C1O)c1ccccc1", "note": "(configuration not stated)", "Potency": "inactive"}, {"smiles": "O=C(O)CCc1c(C(=O)O)[nH]c2cc(Cl)cc(Cl)c12", "Potency": "inactive"}, {"smiles": "CC1(C)CC[C@]2(C(=O)O[C@@H]3O[C@H](CO[C@@H]4O[C@H](CO)[C@@H](O)[C@H](O)[C@H]4O)[C@@H](O)[C@H](O[C@@H]4O[C@H](CO)[C@@H](O)[C@H](O)[C@H]4O)[C@H]3O)CC[C@]3(C)C(=CCC4[C@@]5(C)CC[C@H](O[C@@H]6OC[C@@H](O)[C@H](O)[C@H]6O)[C@@](C)(C(=O)O)C5CC[C@]43C)[C@@H]2C1", "note": "(some centres not stated)", "Potency": "inactive"}, {"smiles": "Cc1cc(OCCN2CCOCC2)nn1-c1ccc2ccccc2c1", "Potency": "inactive"}, {"smiles": "CC[C@@H](Nc1c(Nc2cccc(C(=O)N(C)C)c2O)c(=O)c1=O)c1ccc(C)o1", "Potency": "inactive"}, {"smiles": "CC1(C)CC[C@]2(C(=O)O)CC[C@]3(C)C(=CCC4[C@@]5(C)CC[C@H](O[C@@H]6O[C@H](C(=O)O)[C@@H](O)[C@H](O[C@@H]7O[C@H](CO)[C@H](O)[C@H](O)[C@H]7O)[C@H]6O[C@@H]6O[C@H](CO)[C@@H](O)[C@H](O)[C@H]6O)C(C)(C)C5CC[C@]43C)[C@@H]2C1", "note": "(some centres not stated)", "activity change, negative = inhibition": "10.7% [at 12.4 µM] (inactive)"}, {"smiles": "C=C1CC/C=C(/CO)C(=O)C[C@@H]2[C@@H]1C[C@@]2(C)COC(C)=O", "Potency": "inactive"}, {"smiles": "CC1CC(=O)C2C(O)(C1)CC(O)C13OC1c1c(O)cccc1C(=O)C23O", "note": "(configuration not stated)", "Potency": "inactive"}, {"smiles": "CC(=O)O[C@@H]1[C@H](O[C@@H]2OC[C@](O)(CO)[C@H]2O)[C@@H](O[C@@H]2O[C@@H](C)[C@H](O)[C@@H](O[C@@H]3O[C@H](CO)[C@@H](O)[C@H](O)[C@H]3O)[C@H]2O)[C@H](OC(=O)[C@]23CCC(C)(C)C[C@H]2C2=CCC4[C@@]5(C)C[C@H](O)[C@H](O[C@@H]6O[C@H](C(=O)O)[C@@H](O)[C@H](O)[C@H]6O)[C@@](C)(C(=O)O)C5CC[C@@]4(C)[C@]2(C)CC3)O[C@@H]1C", "note": "(some centres not stated)", "activity change, negative = inhibition": "4.9% [at 12.4 µM] (inactive)"}, {"smiles": "CC[C@@H]1[C@H]2CCCCN3C(=O)C[C@H]([C@@H]4[C@H]1OC(=O)[C@H]4C)[C@@H]23", "Potency": "inactive"}, {"smiles": "C[C@@H]1C[C@@H](O)[C@@]23CO[C@]2(CO)CCC[C@@H]3[C@@]12C[C@@H](c1ccoc1)OC2=O", "Potency": "inactive"}, {"smiles": "CC(C)(OC1OC(CO)C(O)C(O)C1O)C1CCC(O)(CO)C2CC(=O)C(C)(O)C2C1", "note": "(configuration not stated)", "Potency": "inactive"}, {"smiles": "CC(C)=CCC[C@@](C)(O)[C@H]1CC[C@]2(C)[C@@H]1[C@H](O)CC1[C@@]3(C)CC[C@H](O[C@@H]4O[C@H](CO)[C@@H](O)[C@H](O)[C@H]4O[C@@H]4O[C@H](CO)[C@@H](O)[C@H](O)[C@H]4O)C(C)(C)[C@@H]3CC[C@]12C", "note": "(some centres not stated)", "Potency": "inactive"}]}]}
